About 83,000 compounds went through this panel and 20% of them were active in at least one assay; those are over-represented in the sample as a whole.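 Cell lines were cultured in 96-well plates, exposed to a single compound concentration, and assessed for percent growth 48 hours later.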 Activity calls are given as the source filed them. Rule for the calls: active = growth percent below 10; inactive = the rest.
Test system: MDA-MB-468 breast
Assay: NCI-60 one-dose screen, 48 h (100 = growth as untreated, 0 = no growth, -100 = all killed)
Conditions: 10 µM unless noted

| Structure (SMILES) | growth |
| --- | --- |
| Cc1ccc(-c2nc(/C=C3/C(=O)Nc4ccc(F)cc43)c3ccccn23)cc1 | 77.3% (inactive) |
| C=CC(=O)Nc1ccc2ncnc(Nc3cccc(NS(=O)(=O)CCC)c3Cl)c2c1 | -31.9% (active) |
| CCCCCCCCNc1cc2c3c(c1)CCCN3CCC2 | -23% (active) |
| CCOC(=O)c1sc(NC(=O)CN2CCC(Cc3ccccc3)CC2)nc1C | 98.5% (inactive) |
| CC/C(=C(/c1ccc(Cl)cc1)c1ccc(OCCN2CCCCC2)cc1)c1ccc(Cl)cc1 | 51.9% (inactive) |
| C=C(C)[C@@H]1CC[C@]2(C)[C@H](C(=O)C=C3[C@@H]4C[C@](C)(C(=O)N5CCN(C)CC5)CC[C@]4(C)CC[C@]32C)[C@@]1(C)CCC#N | -76.5% [100 µM] (active) |
| COc1ccc(C(=O)/C=C/c2ccccc2)cc1S(N)(=O)=O | 66.1% (inactive) |
| CN(C)c1ncnc2c1ncn2C1CCCCO1 (stereo not given) | 111% (inactive) |
| N#C/C(=C\c1cn(Cc2ccccc2)c2ccccc12)C(=O)Nc1ncc(Cc2ccccc2Cl)s1 | -14.7% (active) |
| CS(=O)(=O)c1ccc(/C(=N/N=C(N)N)c2ccc(F)cc2)cc1 | -5.12% (active) |
| CCc1ccc2c(c1)N(CCO)C1=C(C(=O)OC1)C2c1ccccc1 (stereo not given) | 104% (inactive) |
| CCO/C=N/C1=C(C#N)C(c2ccc(Cl)cc2)c2sc3c(C)cccc3c2O1 (stereo not given) | -3.01% (active) |
| CCOC(=O)c1c(C)c2c(n1Cc1ccccc1)CSc1cc(C#N)c(=O)[nH]c1-2 | 80.3% [100 µM] (inactive) |
| CC[C@@H](CO)Nc1ccc2ncc(C#Cc3cncc(C(=O)Nc4ccc(CN5CCN(C)CC5)c(C(F)(F)F)c4)c3)n2n1 | -68.4% (active) |
| CCOC(=O)C(CCN(C)C)c1ccccc1 (stereo not given) | 101% (inactive) |
| CCOC(=O)c1ccc(NC2=CC(=O)C(C)=C(C)C2=O)cc1 | 13.8% (inactive) |
| CCC(=O)Oc1cc(/C=C/C(=O)O[C@H]2C[C@H]3CN4CCc5c([nH]c6cc(OC)ccc56)[C@@H]4C[C@@H]3[C@@H](C(=O)OC)[C@@H]2OC)ccc1OC | 71.3% (inactive) |
| Nc1ccc(-c2cc3c(Nc4ccc(Oc5cccc(C(F)(F)F)c5)c(Cl)c4)ncnc3s2)cc1 | -9.82% (active) |
| O=C(Nc1cccc(Cl)c1)Nc1nc2ccc([N+](=O)[O-])cc2o1 | -4.51% (active) |
| CC(C)(C)c1ccc(O)c(C2CCCCC2)c1 | 111% (inactive) |

| Structure (SMILES) | growth |
| --- | --- |
| CS(CCCCN=C=S)=NC(=O)c1c(F)c(F)c(F)c(F)c1F (stereo not given) | 30.1% (inactive) |
| Oc1ccccc1/C=N\NC(=S)Nc1ccc(F)cc1 | 2.61% (active) |
| Clc1cccc(Cl)c1C1CSc2ccccc2N=C1c1ccccc1 (stereo not given) | 80.3% (inactive) |
| CCN(CC)c1ccc(/C=N/NC(=O)c2ccc(S(N)(=O)=O)cc2)cc1 | 1.85% (active) |
| COC(=O)[C@]1(C)CCC[C@]2(C)[C@H]3C[C@H]4C(C(C)C)=C[C@]3(CC[C@H]21)[C@@H]1C(=O)CC[C@H](OCCC#N)[C@@H]14 | 70.5% (inactive) |
| CCOC(=O)/C(=C/c1ccc(OC)cc1)N(CC)CC | 106% (inactive) |
| Cn1cnc(-c2cc3nccc(Oc4ccc(NC(=S)NC(=O)Cc5ccccc5)cc4F)c3s2)c1 | 103% (inactive) |
| Cc1ccc(-c2cc3nc(C(Cl)Cl)nc(-c4cccnc4)n3n2)cc1 | -61.5% (active) |
| COc1cc2c(cc1-c1c(C)noc1C)ncc1nc(C3CCCCC3)n(C3CCC(OC(F)F)CC3)c12 (stereo not given) | 29.8% (inactive) |
| COC(=O)c1ccc2c(c1)c1c(C)c3cnccc3c(C)c1n2C | -38% (active) |
| CCCC(=O)Oc1ccc2ccccc2c1 | 94% (inactive) |
| CN1CCN(c2ccc(C(=O)Nc3cccc(-c4cn(-c5ccc(S(N)(=O)=O)cc5)nn4)c3)cc2C(F)(F)F)CC1 | 68.9% (inactive) |
| CCCCCCCCCCNCCSS(=O)(=O)O | 110% (inactive) |
| Cc1ccc(C2=NN(c3ccc(S(N)(=O)=O)cc3)C(c3cn(-c4ccccc4)nc3-c3ccccc3)C2)cc1 (stereo not given) | 112% (inactive) |
| CSc1nn(-c2ccccc2)c2ncnc(Oc3ccc(C)cc3)c12 | 93.2% (inactive) |
| NC(=S)N/N=C(/c1ccccc1)c1ccccc1N | 18.4% (inactive) |
| Nc1cccc2c1CN(C1CCC(=O)NC1=O)C2=O (stereo not given) | 84% (inactive) |
| O=C(NNC(=O)c1ccc(-n2cc(-c3ccccc3)nn2)cc1)Nc1ccccc1 | 109% (inactive) |
| COc1ccc(-c2cc(-c3cccnc3)nc3sc4c(N)c(C(C)=O)c(-c5ccccc5)nc4c23)cc1OC | 76.3% (inactive) |
| CCCC(CCC)(C(N)=O)C(=O)O | 105% (inactive) |
